The record followed here is the supplement of paper PMC6089552.

For this assay, the system named is A673/TR/shEF. Kind of assay: cell viability (LOESS-normalised, relative to median of negative controls) (log2 ratio); higher = more viable cells (less compound effect), active = hit call of the paper (over 3 MAD below the median). The following applies: treatment time: 72 h. In short, it runs like this:
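For three days, A673/TR/shEF Ewing sarcoma cells in 384-well plates (1,500 per well) were treated with library compounds at two or more concentrations or with DMSO controls, after doxycycline had been added or withheld 24 h beforehand to induce EWS-FLI1 shRNA knockdown. Viability was read by CellTiter-Glo luminescence on an Envision reader. The data were LOESS-corrected per plate, divided by the median of negative controls and log2-transformed.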

The mark [1] stands for this setting: 0.25 µM, library screen: screen1, EWS-FLI1 expression: high (no doxycycline).
[2] abbreviates: 0.25 µM, library screen: screen1, EWS-FLI1 expression: low (doxycycline-induced shRNA knockdown).
Setting [3] is: 2.5 µM, library screen: screen1, EWS-FLI1 expression: high (no doxycycline).
Where [4] appears, read: 2.5 µM, library screen: screen1, EWS-FLI1 expression: low (doxycycline-induced shRNA knockdown).
[5] abbreviates: 0.25 µM, library screen: screen2, EWS-FLI1 expression: high (no doxycycline).
The mark [6] stands for this setting: 0.25 µM, library screen: screen2, EWS-FLI1 expression: low (doxycycline-induced shRNA knockdown).
Setting [7] is: 2.5 µM, library screen: screen2, EWS-FLI1 expression: high (no doxycycline).
Setting [8] is: 2.5 µM, library screen: screen2, EWS-FLI1 expression: low (doxycycline-induced shRNA knockdown).
Setting [9] is: 0.103 µM, library screen: screen3, EWS-FLI1 expression: high (no doxycycline).
Setting [10] is: 0.103 µM, library screen: screen3, EWS-FLI1 expression: low (doxycycline-induced shRNA knockdown).
The mark [11] stands for this setting: 0.308 µM, library screen: screen3, EWS-FLI1 expression: high (no doxycycline).
[12] abbreviates: 0.308 µM, library screen: screen3, EWS-FLI1 expression: low (doxycycline-induced shRNA knockdown).
Setting [13] is: 0.926 µM, library screen: screen3, EWS-FLI1 expression: high (no doxycycline).
Where [14] appears, read: 0.926 µM, library screen: screen3, EWS-FLI1 expression: low (doxycycline-induced shRNA knockdown).
Where [15] appears, read: 2.8 µM, library screen: screen3, EWS-FLI1 expression: high (no doxycycline).
Where [16] appears, read: 2.8 µM, library screen: screen3, EWS-FLI1 expression: low (doxycycline-induced shRNA knockdown).
Setting [17] is: 8.3 µM, library screen: screen3, EWS-FLI1 expression: high (no doxycycline).
The mark [18] stands for this setting: 8.3 µM, library screen: screen3, EWS-FLI1 expression: low (doxycycline-induced shRNA knockdown).
[19] abbreviates: 25 µM, library screen: screen3, EWS-FLI1 expression: high (no doxycycline).
Where [20] appears, read: 25 µM, library screen: screen3, EWS-FLI1 expression: low (doxycycline-induced shRNA knockdown).
[21] abbreviates: 0.025 µM, library screen: screen1, EWS-FLI1 expression: high (no doxycycline).
The mark [22] stands for this setting: 0.025 µM, library screen: screen1, EWS-FLI1 expression: low (doxycycline-induced shRNA knockdown).
Setting [23] is: 25 µM, library screen: screen1, EWS-FLI1 expression: high (no doxycycline).
[24] abbreviates: 25 µM, library screen: screen1, EWS-FLI1 expression: low (doxycycline-induced shRNA knockdown).

Structures are written as SMILES. Hit rate of the full screen: of about 3,200 compounds, about 300 (9.4%) showed activity. This is one part of a sample in which actives are shown more often than they occur.

On to `C[C@@H]1CC[C@H]2[C@](C)(CO)[C@@H](O)CC[C@]2(C)[C@@]12CC[C@@](CO)(CCO)O2`, for which the “cell viability (log2)” value by setting is: under setting [1], 0.0457 (inactive); under setting [2], -0.0603 (inactive); under setting [3], 0.0942 (inactive); under setting [4], 0.112 (inactive).

Consider `CC(C)(C)c1onc(OCP(=O)(O)O)c1CC(N)C(=O)O` (stereo unspecified), for which the “cell viability (log2)” value is, setting by setting: under setting [5], -0.0656 (inactive); under setting [6], 0.0767 (inactive); under setting [7], 0.0137 (inactive); under setting [8], 0.0837 (inactive).

As to `CCOC(=O)c1ccc(N)cc1`, the “cell viability (log2)” value is, setting by setting: under setting [1], 0.113 (inactive); under setting [2], 0.151 (inactive); under setting [3], 0.0778 (inactive); under setting [4], 0.18 (inactive).

For the compound `N=C1C=CC(=C(c2ccc(N)cc2)c2ccc(N)cc2)C=C1`, the “cell viability (log2)” value was -0.412 (active) under setting [1], -0.563 (active) under setting [2], -3.76 (active) under setting [3] and -3.35 (active) under setting [4].

Consider `N=C(N)c1ccc(N)cc1`, for which the “cell viability (log2)” value reads like this: under setting [5], 0.132 (inactive); under setting [6], 0.0859 (inactive); under setting [7], 0.0987 (inactive); under setting [8], 0.121 (inactive).

Take `CC(C)c1c(O)c(-c2cc3c(c(C(C)C)c2O)CCC2C(C)(C)CCCC32C)cc2c1CCC1C(C)(C)CCCC21C` (stereo unspecified): the “cell viability (log2)” value by setting is: under setting [1], 0.108 (inactive); under setting [2], 0.109 (inactive); under setting [3], 0.0993 (inactive); under setting [4], 0.112 (inactive).

With `COc1c(C)c2c(c(O)c1C/C=C(\C)CCC(=O)OCCN1CCOCC1)C(=O)OC2`, the “cell viability (log2)” value reads like this: under setting [9], 0.051 (inactive); under setting [10], 0.0315 (inactive); under setting [11], 0.00041 (inactive); under setting [12], 0.00916 (inactive); under setting [13], -0.00635 (inactive); under setting [14], 0.0426 (inactive). Moreover, the “cell viability (log2)” value is 0.0529 (inactive) under setting [15]; 0.0135 (inactive) under setting [16]; -0.0785 (inactive) under setting [17]; 0.0651 (inactive) under setting [18]; -0.48 (active) under setting [19]; -0.33 (active) under setting [20].

In the case of `COc1c(C)c2c(c(O)c1C/C=C(\C)CCC(=O)O)C(=O)OC2`, the “cell viability (log2)” value was 0.0161 (inactive) (0.025 µM, library screen: screen2, EWS-FLI1 expression: high (no doxycycline)); 0.0434 (inactive) (0.025 µM, library screen: screen2, EWS-FLI1 expression: low (doxycycline-induced shRNA knockdown)); 0.108 (inactive) under setting [9]; 0.173 (inactive) under setting [10]; 0.047 (inactive) under setting [1]; -0.0419 (inactive) under setting [2]. Also, the “cell viability (log2)” value under setting [5] is 0.0974 (inactive); the “cell viability (log2)” value under setting [6] was 0.108 (inactive); the “cell viability (log2)” value under setting [11] is 0.00407 (inactive); the “cell viability (log2)” value under setting [12] was 0.0569 (inactive); the “cell viability (log2)” value under setting [13] was 0.0822 (inactive); the “cell viability (log2)” value under setting [14] is 0.0245 (inactive). For the same compound, the “cell viability (log2)” value reads like this: under setting [3], 0.0367 (inactive); under setting [4], 0.00349 (inactive); under setting [7], 0.137 (inactive); under setting [8], -0.00198 (inactive); under setting [15], 0.147 (inactive); under setting [16], 0.096 (inactive). Moreover, the “cell viability (log2)” value under setting [17] was -0.0618 (inactive); the “cell viability (log2)” value under setting [18] was -0.0369 (inactive); the “cell viability (log2)” value (25 µM, library screen: screen2, EWS-FLI1 expression: high (no doxycycline)) was -0.533 (active); the “cell viability (log2)” value (25 µM, library screen: screen2, EWS-FLI1 expression: low (doxycycline-induced shRNA knockdown)) was -0.259 (active); the “cell viability (log2)” value under setting [19] was -0.488 (active); the “cell viability (log2)” value under setting [20] is -0.403 (active).

As to `COC1=C(OC)C(=O)C(C/C=C(\C)CC/C=C(\C)CC/C=C(\C)CC/C=C(\C)CC/C=C(\C)CC/C=C(\C)CC/C=C(\C)CC/C=C(\C)CC/C=C(\C)CCC=C(C)C)=C(C)C1=O`, the “cell viability (log2)” value was 0.0717 (inactive) under setting [1], 0.153 (inactive) under setting [2], 0.193 (inactive) under setting [3] and 0.233 (inactive) under setting [4].

For the compound `C(#CC12CC3CC(CC(C3)C1)C2)CN1CCOCC1`, the “cell viability (log2)” value by setting is: under setting [1], 0.0887 (inactive); under setting [2], 0.0273 (inactive); under setting [3], 0.163 (inactive); under setting [4], 0.0455 (inactive).

Consider `Brc1ccccc1CN1CCN(Cc2ccco2)CC1`, for which the “cell viability (log2)” value runs as follows: under setting [1], 0.15 (inactive); under setting [2], 0.0476 (inactive); under setting [3], 0.0744 (inactive); under setting [4], 0.0303 (inactive).

As for `Cn1c(=O)[nH]c(=O)c2[nH]cnc21`, the “cell viability (log2)” value runs as follows: under setting [1], 0.136 (inactive); under setting [2], -0.0262 (inactive); under setting [3], 0.111 (inactive); under setting [4], 0.0112 (inactive).

In the case of `C=C(C)C1COc2cc3oc(=O)ccc3cc2O1` (stereo unspecified), the “cell viability (log2)” value runs as follows: under setting [1], 0.0489 (inactive); under setting [2], 0.0843 (inactive); under setting [3], 0.0665 (inactive); under setting [4], 0.127 (inactive).

With `COc1ccc2c(c1)OC[C@@H](Cc1ccc(OC)c(OC)c1)[C@H]2O`, the “cell viability (log2)” value runs as follows: under setting [1], 0.0776 (inactive); under setting [2], -0.01 (inactive); under setting [3], 0.0904 (inactive); under setting [4], -0.0561 (inactive).

On to `C[N+]1(C)C2CC[C@H]1CC(OC(=O)C(O)c1ccccc1)C2` (stereo partly specified), for which the “cell viability (log2)” value reads like this: under setting [1], 0.0981 (inactive); under setting [2], 0.0981 (inactive); under setting [3], 0.164 (inactive); under setting [4], -0.0226 (inactive).

Consider `O=c1oc2cc3occc3cc2c2oc3cc4c(cc3c12)OCO4`, for which the “cell viability (log2)” value under setting [1] was 0.103 (inactive), the “cell viability (log2)” value under setting [2] was -0.01 (inactive), the “cell viability (log2)” value under setting [3] is 0.0469 (inactive) and the “cell viability (log2)” value under setting [4] is 0.0004 (inactive).

Regarding `OC[C@@H](O)C(O)[C@H](O)CO`, the “cell viability (log2)” value was 0.179 (inactive) under setting [1], 0.0545 (inactive) under setting [2], 0.145 (inactive) under setting [3] and 0.0215 (inactive) under setting [4].

Regarding `O=C(O)c1cc(N(Cc2ccccc2O)Cc2cc(O)ccc2O)ccc1O`, the “cell viability (log2)” value is, setting by setting: under setting [21], 0.17 (inactive); under setting [22], 0.0496 (inactive); under setting [1], 0.173 (inactive); under setting [2], 0.132 (inactive); under setting [3], 0.0556 (inactive); under setting [4], 0.0297 (inactive). Further, the “cell viability (log2)” value under setting [23] was 0.0931 (inactive) and the “cell viability (log2)” value under setting [24] is 0.144 (inactive).

As for `O=C(O)c1cc(NCc2cc(O)ccc2O)ccc1O`, the “cell viability (log2)” value runs as follows: under setting [21], 0.268 (inactive); under setting [22], -0.135 (inactive); under setting [1], 0.324; under setting [2], 0.0214 (inactive); under setting [3], -0.24 (active); under setting [4], -0.0017 (inactive). The “cell viability (log2)” value under setting [23] was -0.388 (active) and the “cell viability (log2)” value under setting [24] is 0.0315 (inactive).

On to `O=C(O)c1cc(O)ccc1O`, for which the “cell viability (log2)” value under setting [1] was 0.00691 (inactive), the “cell viability (log2)” value under setting [2] was 0.0897 (inactive), the “cell viability (log2)” value under setting [3] was 0.0219 (inactive) and the “cell viability (log2)” value under setting [4] is 0.0883 (inactive).
